This is an account of results in PubChem BioAssay AID463173 (ICCB-Longwood Screening Facility, Harvard Medical School, 2010).

Among all 52,000 compounds or so, about 1,700 (3.3%) were called active. The full list was thinned out, with actives kept by preference. Values without a mark were called inactive. No stated cut-off is given here; in the data, active means survival mostly below about 52% (no sharp cut-off); inactive means mostly above about 56%.

The test has as its system Wild type. The experiment in a line: S. aureus survival, RN4220 and DeltatarO strains – OD600, teichoic acid synthesis inhibitors, primary screen (AID 463173). The following applies: S. aureus RN4220 wild type/DeltatarO growth, OD600, 18 h, hits give low values, screened at 18.75 µg/mL (by protocol).
`O=C(CSc1nc(-c2ccc(F)cc2)cc(C(F)(F)F)n1)NCCc1ccccc1`: the survival was 89%.

With `Cc1cccc(Cc2c(C)nc3nc(SCc4ccccc4F)nn3c2C)c1`, the survival was 91%. Under `Cc1ccccc1CN1c2ccccc2-c2nc(SCC(=O)NCCc3ccccc3)ncc2S1(=O)=O` stands 53%. Under `Cc1c(C(=O)Nc2ccc(F)c(Cl)c2)sc2nc3n(c(=O)c12)CCC3` stands 81%; under `CCCn1c2ccccc2c2cnn(CC(=O)NCCc3ccc(OCC)c(OCC)c3)c(=O)c21`, 76%. As for `COC(=O)CCN(c1ccccc1)S(=O)(=O)c1cc(-c2cc(C)no2)ccc1OC`, the figure is 90%.

Consider `CCOc1ccc(NC(=O)CN2CCN(CC(=O)Nc3ccc(N(CC)CC)cc3)CC2)cc1`, for which the survival was 80%. In the case of `COc1ccccc1CNC(=O)c1ccc(CN2CC(=O)N3CCCCC3C2=O)cc1` (stereo not drawn), the survival was 72%. As for `CCC(=O)N1c2ccc(S(=O)(=O)CCC(=O)NCc3ccccc3OC)cc2CC1C` (stereo not drawn), the figure is 87%; as for `Cc1c(Cl)cccc1NC(=O)CCOc1ccccc1`, 145%; as for `Cc1ccc(C)c(NC(=O)CN(Cc2ccccc2)S(=O)(=O)c2ccc3nc(C)sc3c2)c1`, 66%. `CCNC(=O)c1cnc2c(-c3ccccc3)c(C)nn2c1C`: the survival was 0% (active).

Regarding `COC(=O)c1ccccc1NC(=O)Cn1nc(C(F)(F)F)c2c1CCCC2`, the survival is -5% (active). Under `COc1ccc(Nc2nc(N)nc(CSc3nc4cc(OC)ccc4s3)n2)cc1` stands 8% (active); under `Cc1ccc(N2CCN(C(=O)c3cn(C)c4ccc(S(=O)(=O)N5CCC(C)CC5)cc4c3=O)CC2C)cc1` (stereo not drawn), 126%. As for `CCOc1ccc(N(C)S(=O)(=O)c2ccc3c(c2)CCCN3C(C)=O)cc1`, the figure is 75%. Under `COc1cc2c(cc1NS(=O)(=O)c1cccc(C#N)c1)n(C)c(=O)n2C` stands 76%; under `CCCCCc1ccc(-c2ccc(C(=O)Oc3ccc(C(=O)OC)cc3)cc2)nc1`, 74%; under `CCC(Cc1ccccc1)NC(=O)c1csc2c1CCCCC2` (stereo not drawn), 120%. Regarding `CCOC(=O)c1cnc2c(C)cc(C)cc2c1NCCN1CCOCC1`, the survival is 53%. As for `Cc1csc2nc(COC(=O)c3ccccc3NC(=O)c3ccc(C(C)(C)C)cc3)cc(=O)n12`, the survival was 55%. As for `COc1ccc(CCC(=O)NCc2ccc3c(c2)CCN3C(=O)c2cccc(C)c2)cc1`, the figure is 67%; as for `Cc1nc(Nc2ccc(Cl)cc2)cc(-c2ccccc2)n1`, -2% (active); as for `CCOc1cc(C(Nc2cc(C)ccn2)c2ccc3cccnc3c2O)ccc1OC` (stereo not drawn), 145%. Under `CC(C)(C)OC(=O)N1CCC(c2c(C(=O)NCc3ccc4c(c3)OCO4)cnn2-c2ccccc2Cl)CC1` stands 75%; under `CCCN(CCC)CC(O)Cn1cc(/C=C/C(=O)c2ccc(C)cc2)c2ccccc21` (stereo not drawn), -1% (active); under `COc1ccc(CNC(=O)Cc2c(C(=O)O)c(C)cn2C)cc1`, 83%. Under `CCCN(C(=O)c1cc2c(s1)-c1ccccc1SC2)c1ccccc1F` stands 1% (active); under `Cc1ccc2onc(CC(=O)Nc3ccc(C(C)C)cc3)c2c1`, 85%.

Turning to `COc1ccccc1-n1nc(-c2ccccc2)c2cnc3c(F)cc(F)cc3c21`, the survival is 119%. Under `COc1ccc(Nc2c(-c3ccco3)nc3cccc(C)n23)cc1` stands 97%; under `Cc1cccc(N2CCN(Cc3cc(=O)oc4cc(C)ccc34)CC2C)c1` (stereo not drawn), 84%. As for `COc1ccc(OC(=O)c2cc(-c3ccc4c(c3)OCCO4)on2)cc1`, the figure is 109%; as for `Cc1cc(-c2ccccc2)n2nc(-c3ccccc3)cc2n1`, -2% (active).

Consider `Cc1ccccc1Cn1cnc2nc3c(cc2c1=O)CC(C)CC3` (stereo not drawn), for which the survival was 0% (active).

On to `CCCN(C(=O)CCn1cnc2onc(-c3ccc(F)cc3)c2c1=O)c1ccccc1C`, for which the survival is 72%.

For `COc1ccc(/C=C/c2nc(-c3ccccc3O)n(-c3ccccc3)n2)cc1OC`, the survival was 8% (active).

Regarding `CC(C)c1ccc2oc(-c3ccc(Cl)c(NC(=O)c4cccs4)c3)nc2c1`, the survival is 2% (active). Under `CCOC(=O)c1c(SCC(=O)Nc2nc3ccc(C)cc3s2)nc(=O)[nH]c1C` stands 81%; under `O=C(CSc1nnc(-c2ccccc2F)o1)Nc1cccc(C(F)(F)F)c1`, 60%.

On to `Cc1ccccc1CNC(=O)c1ccc(Cn2c(SCc3cccc(F)c3)nc3cccnc32)cc1`, for which the survival is 70%.

In the case of `O=C(c1cc(-c2ccccc2)on1)N1CCCc2ccccc21`, the survival is 114%. As for `Cc1ccc(Nc2c(-c3cc(Br)ccc3F)nc3cc(C)ccn23)cc1`, the figure is 0% (active); as for `CCOC(=O)c1cc2c(=O)n3ccccc3nc2n(Cc2ccco2)c1=NC(=O)c1ccc(C(C)(C)C)cc1`, 72%. Regarding `CCC(Sc1nnc(C)n2c1cc1sccc12)C(=O)Nc1ccccc1F` (stereo not drawn), the survival is 79%. As for `CCc1ccc(NC(=O)C2CCN(c3nn4cc(-c5ccc(OC)cc5)nc4s3)CC2)cc1`, the figure is 71%. As for `Cc1cccc(CS(=O)(=O)c2ncc(Cl)c(C(=O)Nc3nc4ccc(F)cc4s3)n2)c1`, the figure is 7% (active).

In the case of `c1ccc2c(c1)ncn2-c1ncnc2sc3c(c12)CCCC3`, the survival is 107%. Turning to `CN(C)C(=O)c1ccc(N(C)S(=O)(=O)c2ccccc2)cc1`, the survival is 113%. As for `COc1ccc(-n2c(=O)c3sc4ccccc4c3n(C)c2=O)cc1`, the figure is 83%; as for `Cc1ccc(Cn2ccc(NC(=O)c3cc(-c4ccc(Cl)c(Cl)c4)on3)n2)cc1`, 74%. On to `COCCCNC(=O)c1cc(-c2cccnc2)nc2ccccc12`, for which the survival was 118%. As for `O=C(Nc1ccc(O)c(-c2nc3ccccc3o2)c1)c1ccc(Br)cc1`, the figure is 88%; as for `COc1cccc(CC(=O)Nc2ccc(-c3nc4ccccc4s3)cc2)c1`, -3% (active); as for `COc1ccc2c(c1)CCc1c(C(=O)Nc3c(C)nn(Cc4ccccc4)c3C)noc1-2`, 92%. As for `Cc1ccc(C(=O)N2CCn3c4c(c5cc(C)ccc53)CCCC42)cc1` (stereo not drawn), the figure is -10% (active); as for `CCN(Cc1ccccc1)S(=O)(=O)c1ccc(F)c(C(=O)Nc2ccc(C(C)C)cc2)c1`, 95%; as for `COc1ccc(OC)c(CNS(=O)(=O)c2ccc(-c3cc(C(F)(F)F)on3)s2)c1`, -6% (active). As for `CCc1cccc(C)c1NC(=O)c1cc(CN2CCCC2)on1`, the survival was 72%. As for `CCCCNC(=O)c1ccc(-c2nc(CS(=O)(=O)c3ccc(C)cc3)c(C)o2)cc1`, the figure is 83%; as for `CCn1nc(CC(=O)Nc2nnc(CC(=O)N3CCCC3)s2)c2ccccc2c1=O`, 95%; as for `CCCCNC(=O)C1CCN(S(=O)(=O)CCC)CC1`, 83%. Under `CCCN(CCC)CCNC(=O)Cn1cc2c(n1)-c1c(oc(C(=O)N3CCCC3)c1C)CC2` stands 106%; under `CCOc1ccccc1NC(=O)c1c(NC(=O)c2ccccc2C)sc2c1CCC(C)C2` (stereo not drawn), 75%. As for `COc1ccc(-c2nc(CSCC(=O)N3CCN(c4ccccc4)CC3)c(C)o2)cc1`, the figure is 53%; as for `CCOC(=O)C1CCN(S(=O)(=O)c2cc3c4c(c2)C(C)C(=O)N4CCC3)CC1` (stereo not drawn), 88%; as for `CCc1cccc(NCc2ccccc2-c2nnc(-c3ccccc3Cl)o2)c1`, 81%. On to `O=c1cc2nc(-c3ccccc3F)nc(SCc3ccc(Br)cc3)n2[nH]1`, for which the survival is -2% (active).

For the compound `Cc1c(Cl)cccc1NC(=O)CSc1nc2ncccc2o1`, the survival was 1% (active). As for `CC(C)(C)OC(=O)N1CCC(c2nnc(SCc3ccccc3)o2)CC1`, the figure is 83%; as for `Oc1ccccc1-c1nc(-c2cccs2)c(-c2cccs2)[nH]1`, -11% (active). As for `Cc1cc(-c2ccc(C)c(S(=O)(=O)Nc3ccccn3)c2)on1`, the figure is 73%.

Take `COC(=O)c1ccc(NC(=O)CSc2nc(=O)n(Cc3ccco3)c3c2CCC3)cc1`: the survival was 126%. As for `Cc1ccc(C)c(N2CCN(C(=O)c3cc(C)nc4c3c(C)nn4-c3cccc(F)c3)CC2)c1`, the figure is 0% (active); as for `COc1ccc(OC)c(Nc2nc3ccccc3n3c(C)nnc23)c1`, 83%.

Consider `Cc1ccc(CN2c3ccccc3-c3nc(SCC(=O)Nc4c(C)cc(C)cc4C)ncc3S2(=O)=O)cc1`, for which the survival was 133%. As for `CCN1C(=O)c2ccccc2S(=O)c2ccc(C(=O)N3CCN(c4ccccc4)CC3)cc21` (stereo not drawn), the figure is 83%. Under `CCCCn1c2ccc(F)cc2c2nnc(SCCN3CCCCC3)nc21` stands 139%; under `COc1ccc(N2CCN(CC(O)COc3ccc(C(C)(C)C)cc3)CC2)cc1` (stereo not drawn), 87%; under `CCOC(=O)N1CCN(C(=O)c2c(C)nn(-c3cccc(C)c3)c2-n2cccc2)CC1`, -3% (active). As for `CC(C)(CO)NC(=O)c1cc(-c2ccc(Cl)cc2Cl)on1`, the figure is 123%; as for `COC(=O)Cn1c(C(O)c2ccccc2)nc2ccccc21` (stereo not drawn), 97%; as for `CCOC(=O)c1ccc(-n2c(C)nc3c(cnn3-c3ccc(Cl)cc3)c2=O)cc1`, 71%. For the compound `COc1ccccc1C(=O)Nc1c(C(=O)N2CCN(c3ccccc3F)CC2)oc2ccccc12`, the survival was 101%.

For `Cc1c(C(=O)Nc2ccc(F)c(F)c2)oc2ccc(S(=O)(=O)N(C)C3CCCCC3)cc12`, the survival was 74%. As for `CCSc1nc2ccccc2c(OCc2ccc(Cl)cc2)c1C(=O)OC`, the figure is 88%; as for `CC(=O)Nc1cccc(NC(=O)Cn2c(-c3cccnc3)ccc(C#N)c2=O)c1`, 89%. As for `CCCn1c(NCc2ccccc2F)nc2ccccc21`, the survival is 89%. Under `COc1ccc(CCNc2nc(SCc3cccc(F)c3)nc3ccccc23)cc1OC` stands 80%; under `O=C(NC1CCCCC1)c1cccnc1Nc1ccccc1F`, 113%. As for `Cc1ccc(-c2nc(CCNC(=O)C(=O)Nc3ccc(F)cc3F)cs2)cc1`, the figure is 63%; as for `CCOc1ccc(C(=O)N(Cc2nc(-c3cccc(C)c3)no2)C(C)C)cc1`, 2% (active). As for `O=C(CCSCc1cccc(Cl)c1)N1CCN(c2ccc(Cl)cc2)CC1`, the figure is 80%; as for `O=C(NCc1ccccc1F)C(=O)NCC(c1ccc2c(c1)OCO2)N1CCOCC1` (stereo not drawn), 71%; as for `Cc1ccc(-c2nc(S(=O)(=O)c3ccc(C)cc3)c(N3CCCCCC3)o2)cc1`, 84%.

Consider `COc1ccccc1OCCn1c(NC(=O)c2ccccc2Cl)nc2ccccc21`, for which the survival was -10% (active).

`CC(C)NC(=O)c1nc2ccccc2s1`: the survival was 120%. Under `COCCCN(Cc1ccco1)C(=O)c1cc2c(s1)-c1ccccc1OC2` stands 12% (active); under `Cc1c(Cl)cccc1NC(=O)CSc1nc(=O)n(Cc2ccco2)c2c1CCC2`, 120%; under `O=C(c1nc(-c2ccc(Cl)cc2)n2c1CCCCC2)N1CCN(c2ccc(F)cc2)CC1`, 70%.

Take `COc1ccccc1C(=O)N(Cc1nc(-c2cccc(C)c2)no1)C(C)C`: the survival was 56%.

`CC1CCCCN1CCCNC(=O)Cn1ncc2c3ccccc3n(Cc3ccccc3F)c2c1=O` (stereo not drawn): the survival is 90%. As for `Fc1ccc(Nc2ncnc3onc(-c4cccc(Cl)c4)c23)c(F)c1`, the figure is 79%.
